The record followed here is PubChem BioAssay (EPA / NIEHS).

Assay [1] is described as follows: ATG_CRE_CIS: Attagene CIS-FACTORIAL HepG2 Assay for human cAMP Responsive Element (CRE) binding protein 3 (AID 2282926). Conditions: HepG2 CRE cis-reporter, Attagene multiplexed mRNA; actives raise or lower the signal. An outline of the steps: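 Readout: fluorescently labelled reporter transcripts resolved by capillary electrophoresis after RT-PCR, taken 24 h post-dosing in transfected HepG2. Endogenous transcription factor activity drives each cis-element reporter; gain or loss of signal fitted relative to DMSO control.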

For assay [2], the target named is CCAAT/enhancer-binding protein beta (Homo sapiens) (UniProt P17676). As to the kind of experiment: ATG_C_EBP_CIS: Attagene CIS-FACTORIAL HepG2 Assay for human CCAAT/Enhancer Binding Protein (C/EBP) beta (AID 2282927). Conditions: HepG2 Attagene cis-factorial transcription factor reporter; actives raise or lower the signal. The procedure, abridged: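 HepG2 transiently transfected with multiplexed reporter units under cis-regulatory promoters reporting endogenous C/EBPb activity. After 24 h exposure, reporter mRNA assayed by RT-PCR, fluorescent labelling, HpaI digestion and capillary electrophoresis; bidirectional fitting versus DMSO.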
Chain of CCAAT/enhancer-binding protein beta (Homo sapiens) (P17676 whole entry, looked up): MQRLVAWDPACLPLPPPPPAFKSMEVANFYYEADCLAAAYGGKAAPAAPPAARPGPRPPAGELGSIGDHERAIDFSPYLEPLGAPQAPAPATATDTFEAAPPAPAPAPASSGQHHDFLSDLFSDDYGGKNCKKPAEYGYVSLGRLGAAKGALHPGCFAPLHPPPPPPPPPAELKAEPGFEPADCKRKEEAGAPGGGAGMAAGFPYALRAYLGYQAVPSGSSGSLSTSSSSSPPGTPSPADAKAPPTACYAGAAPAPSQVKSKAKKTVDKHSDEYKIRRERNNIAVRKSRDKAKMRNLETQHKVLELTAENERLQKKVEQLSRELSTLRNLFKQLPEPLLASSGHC

A short description of assay [3]: ATG_DR4_LXR_CIS: Attagene CIS-FACTORIAL HepG2 Assay for human Liver X Receptor (LXR), DR4 submotif (AID 2282929). Conditions: HepG2 Attagene DR4 cis-reporter, mRNA transcription; actives raise or lower the signal. An outline of the steps:
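HepG2 cells transiently transfected with cis-promoter-driven multiplexed reporter units (DR4 element) were dosed for 24 h. Reporter mRNA was quantified by RT-PCR, fluorescent primer extension, HpaI digestion and capillary electrophoresis; bidirectional fitting versus DMSO baseline.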

A short description of assay [4]: ATG_AP_2_CIS: Attagene CIS-FACTORIAL HepG2 Assay for human Activator Protein 2 (AP-2) (AID 2282932). Conditions: HepG2 AP-2 cis-reporter, Attagene transcription factor profiling; actives raise or lower the signal. An outline of the steps: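 Liver-derived HepG2 line, cis-reporter system measuring endogenous factors; 24 h dosing; reporter mRNA detected by fluorescent RT-PCR and capillary electrophoresis.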

Assay [5] can be described thus: ATG_BRE_CIS: Attagene CIS-FACTORIAL HepG2 Assay for human Bone Morphogenetic Protein (BMP) Response Element (BRE) (AID 2282933). Conditions: HepG2 BMP response element reporter, Attagene transcription factor profiling; actives raise or lower the signal. An outline of the steps: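 Read-out: reporter mRNA induction quantified by RT-PCR and capillary electrophoresis after 24 h chemical exposure of transfected HepG2 cells. Endogenous factor activity on the BMP response element; gain or loss fitted against DMSO baseline.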

For assay [6], the target named is Transcription factor E2F1 (Homo sapiens) (UniProt Q01094). As to the kind of experiment: ATG_E2F_CIS: Attagene CIS-FACTORIAL HepG2 Assay for human E2F Transcription Factor 1 (AID 2282935). Conditions: HepG2 Attagene cis-reporter, E2F reporter RNA transcripts; actives raise or lower the signal. The procedure, abridged:
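Liver-derived HepG2 cells expressing transfected promoter-driven reporter units received test chemical for 24 hours. Signal gains or losses were fitted bidirectionally against DMSO.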

Assay [7] can be described thus: ATG_EGR_CIS: Attagene CIS-FACTORIAL HepG2 Assay for human Early Growth Response 1 (EGR1) (AID 2282938). Conditions: HepG2 Attagene CIS-FACTORIAL EGR reporter mRNA; actives raise or lower the signal. The procedure, abridged:
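HepG2 cells transiently transfected with cis-promoter-driven multiplexed reporter transcription units; reporter mRNA measured 24 h after compound dosing by RT-PCR, 6-FAM primer extension, HpaI digestion and capillary electrophoresis. Bidirectional fit versus DMSO baseline.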

Assay [8] is described as follows: ATG_M_19_CIS: Attagene CIS-FACTORIAL HepG2 Assay for M19 Transcription Factor (Internal Marker) (AID 2282939). Conditions: HepG2 Attagene CIS-FACTORIAL M19 internal marker reporter; actives raise or lower the signal. An outline of the steps: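 Readout: fluorescent reporter-transcript fragments by capillary electrophoresis after RT-PCR. Human HepG2 liver cells carried transfected MRTU constructs reporting endogenous transcription-factor activity; exposure 24 h. Gain or loss of signal fitted relative to DMSO.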

Assay [9] is described as follows: ATG_Ets_CIS: Attagene CIS-FACTORIAL HepG2 Assay for human Erythroblast Transformation Specific (ETS) (AID 2282941). Conditions: HepG2 ETS cis-reporter transcription, actives raise or lower the signal. An outline of the steps:
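Multiplexed reporter transcript profiling: HepG2, 24 h treatment, total RNA to cDNA, PCR, 6-FAM labelling, HpaI cut, capillary electrophoresis. Gain- or loss-of-signal fitted against DMSO.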

The target in assay [10] is Hepatocyte nuclear factor 3-beta (Homo sapiens) (UniProt Q9Y261). As to the kind of experiment: ATG_FoxA2_CIS: Attagene CIS-FACTORIAL HepG2 Assay for human Forkhead box A2 (FOXA2) (AID 2282942). Conditions: HepG2 cis-reporter transcription factor activity, 24 h; actives raise or lower the signal. An outline of the steps: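 HepG2 cells transiently transfected with multiple cis-regulated reporter transcription units, dosed for 24 h. Reporter mRNA measured by RT-PCR, 6-FAM labelling, HpaI digestion and capillary electrophoresis; bidirectional fitting against DMSO baseline.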
Chain of Hepatocyte nuclear factor 3-beta (Homo sapiens) (Q9Y261 whole entry, looked up): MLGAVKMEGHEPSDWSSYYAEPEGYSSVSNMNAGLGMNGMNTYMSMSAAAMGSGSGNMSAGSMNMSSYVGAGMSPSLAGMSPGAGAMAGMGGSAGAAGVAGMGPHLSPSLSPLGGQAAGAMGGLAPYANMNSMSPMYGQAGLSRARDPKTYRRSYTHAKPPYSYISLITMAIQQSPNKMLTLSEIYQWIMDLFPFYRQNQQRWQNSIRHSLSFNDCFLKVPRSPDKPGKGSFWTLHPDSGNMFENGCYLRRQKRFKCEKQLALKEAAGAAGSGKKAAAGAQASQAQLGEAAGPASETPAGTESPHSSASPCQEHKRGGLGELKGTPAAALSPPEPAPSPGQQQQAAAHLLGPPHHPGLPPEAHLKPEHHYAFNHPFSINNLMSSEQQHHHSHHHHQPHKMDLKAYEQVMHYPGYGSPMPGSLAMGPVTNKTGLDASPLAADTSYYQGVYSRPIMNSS

Assay [11] is described as follows: ATG_FoxO_CIS: Attagene CIS-FACTORIAL HepG2 Assay for human Forkhead box O (FoxO) (AID 2282943). Conditions: HepG2 Attagene cis-reporter, FoxO element, mRNA; actives raise or lower the signal. The procedure, abridged:
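HepG2 cells transiently transfected with cis-element-driven reporter units report endogenous FoxO activity. After 24 h chemical exposure, reporter mRNA quantified by RT-PCR, fluorescent labeling, HpaI digestion and capillary electrophoresis; bidirectional fit versus DMSO.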

Assay [12] can be described thus: ATG_GATA_CIS: Attagene CIS-FACTORIAL HepG2 Assay for human GATA Binding Protein (AID 2282944). Conditions: HepG2 GATA cis-element reporter, Attagene multiplex mRNA; actives raise or lower the signal. An outline of the steps: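 Read-out: fluorescent reporter mRNA fragments resolved by capillary electrophoresis after RT-PCR. Human liver HepG2 cells carried transiently transfected cis-regulated reporter constructs; chemicals incubated 24 h; gain or loss of signal fitted relative to DMSO.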

Assay [13] in a line: ATG_GLI_CIS: Attagene CIS-FACTORIAL HepG2 Assay for human Zinc Finger Protein GLI1 (AID 2282945). Conditions: HepG2, Attagene cis-factorial reporter mRNA, GLI element; actives raise or lower the signal. An outline of the steps:
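Transiently transfected HepG2 cells report endogenous transcription factor activity via cis-element-driven reporter units. After 24 h compound exposure, reporter mRNA was measured by RT-PCR with capillary electrophoresis; bidirectional fitting against DMSO baseline.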

The nature of assay [14]: ATG_M_06_CIS: Attagene CIS-FACTORIAL HepG2 Assay for M06 Transcription Factor (Internal Marker) (AID 2282950). Conditions: HepG2 Attagene CIS-FACTORIAL M06 internal marker reporter; actives raise or lower the signal. The procedure, abridged:
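Terse: HepG2, transient MRTU transfection (FuGene 6), 24 h dosing; total RNA, oligo(dT) RT, PCR, FAM label, HpaI cut, capillary electrophoresis; bidirectional fit vs DMSO baseline; background-control endpoint.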

A short description of assay [15]: ATG_MRE_CIS: Attagene CIS-FACTORIAL HepG2 Assay for human Metal Responsive Element (MRE) (AID 2282954). Conditions: HepG2 MRE cis-reporter transcription, Attagene multiplex; actives raise or lower the signal. The procedure, abridged:
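Measured here is mRNA induction from an MRE cis-element reporter in HepG2 after 24 h, quantified by fluorescence of labelled RT-PCR products on capillary electrophoresis; gain- and loss-of-signal fits use DMSO as baseline.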

Assay [16] has as its target Paired box protein Pax-6 (Homo sapiens) (UniProt P26367). The assay can be described thus: ATG_Pax6_CIS: Attagene CIS-FACTORIAL HepG2 Assay for human Paired Box 6 (PAX6) (AID 2282956). Conditions: HepG2 CIS-FACTORIAL PAX6 reporter transcription, RNA readout; actives raise or lower the signal. An outline of the steps:
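Values derive from bidirectional curve fitting of reporter mRNA signal relative to DMSO. HepG2 cells bearing transfected cis-regulated MRTUs were exposed for 24 h; transcripts were read by RT-PCR and capillary electrophoresis.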

Assay [17] is described as follows: ATG_PXRE_CIS: Attagene CIS-FACTORIAL HepG2 Assay for human Pregnane X Receptor Element (PXRE) (AID 2282957). Conditions: HepG2 Attagene CIS-FACTORIAL PXRE reporter, mRNA; actives raise or lower the signal. An outline of the steps: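 Read-out: fluorescence of reporter-specific RT-PCR products resolved by capillary electrophoresis, fitted bidirectionally relative to DMSO. Human HepG2 liver cells carried transfected cis-promoter reporter units and were exposed to chemicals for 24 h.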

Assay [18] in a line: ATG_Sox_CIS: Attagene CIS-FACTORIAL HepG2 Assay for human SRY-box transcription factor (SOX) (AID 2282960). Conditions: HepG2 Attagene cis-factorial SOX reporter, mRNA; actives raise or lower the signal. The procedure, abridged: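 HepG2 cells transiently transfected with cis-element-driven multiple reporter transcription units, dosed 24 h; reporter mRNA measured by RT-PCR, FAM labelling, HpaI digestion and capillary electrophoresis. Bidirectional fit versus DMSO baseline.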

Assay [19] concerns the target Transcription factor Sp1 (Homo sapiens) (UniProt P08047). As to the kind of experiment: ATG_Sp1_CIS: Attagene CIS-FACTORIAL HepG2 Assay for human Specificity Protein 1 (Sp1) (AID 2282961). Conditions: HepG2 Sp1 cis-reporter transcription, actives raise or lower the signal. An outline of the steps:
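HepG2 cells transiently transfected with multiple reporter transcription units driven by cis-regulatory elements; Sp1-responsive reporter mRNA measured 24 h after dosing by RT-PCR and capillary electrophoresis fluorescence, fitted bidirectionally against DMSO baseline.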

Assay [20] is described as follows: ATG_SREBP_CIS: Attagene CIS-FACTORIAL HepG2 Assay for human Sterol Regulatory Element Binding (SREBP) (AID 2282962). Conditions: HepG2 Attagene cis-factorial SREBP reporter, mRNA; actives raise or lower the signal. The procedure, abridged:
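Values derive from bidirectional curve fitting with DMSO as baseline. The underlying measurement is reporter mRNA from cis-element-regulated units in transiently transfected HepG2, quantified by RT-PCR and capillary electrophoresis after 24 h exposure.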

SMILES strings stand for the structures. Active and inactive are the calls of the source. The calls were made as follows: active = hit-call score of the fitted dose curve at least 0.9, where 1 is the maximum; inactive = score below 0.9.

Chain of Transcription factor Sp1 (Homo sapiens) (P08047 whole entry, looked up): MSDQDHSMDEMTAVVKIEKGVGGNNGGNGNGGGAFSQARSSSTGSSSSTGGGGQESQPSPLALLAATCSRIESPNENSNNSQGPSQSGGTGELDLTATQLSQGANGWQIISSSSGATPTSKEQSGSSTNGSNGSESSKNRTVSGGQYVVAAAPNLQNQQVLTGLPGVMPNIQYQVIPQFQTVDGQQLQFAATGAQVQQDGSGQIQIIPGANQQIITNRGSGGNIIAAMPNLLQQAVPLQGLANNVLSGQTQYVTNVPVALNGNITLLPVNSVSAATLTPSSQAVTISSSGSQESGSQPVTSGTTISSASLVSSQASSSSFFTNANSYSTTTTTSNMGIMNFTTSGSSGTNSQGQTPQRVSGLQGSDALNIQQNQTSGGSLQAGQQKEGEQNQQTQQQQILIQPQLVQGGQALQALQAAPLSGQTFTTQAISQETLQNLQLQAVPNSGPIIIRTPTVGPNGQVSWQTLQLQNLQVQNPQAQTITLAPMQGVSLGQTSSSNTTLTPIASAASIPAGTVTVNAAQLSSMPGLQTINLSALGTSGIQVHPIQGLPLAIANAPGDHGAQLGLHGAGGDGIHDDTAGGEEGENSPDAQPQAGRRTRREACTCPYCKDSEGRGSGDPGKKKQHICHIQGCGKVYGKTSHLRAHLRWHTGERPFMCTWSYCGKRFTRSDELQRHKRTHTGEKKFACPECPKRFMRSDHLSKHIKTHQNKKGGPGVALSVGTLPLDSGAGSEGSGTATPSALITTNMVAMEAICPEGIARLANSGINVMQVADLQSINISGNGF
Chain of Transcription factor E2F1 (Homo sapiens) (Q01094 whole entry, looked up): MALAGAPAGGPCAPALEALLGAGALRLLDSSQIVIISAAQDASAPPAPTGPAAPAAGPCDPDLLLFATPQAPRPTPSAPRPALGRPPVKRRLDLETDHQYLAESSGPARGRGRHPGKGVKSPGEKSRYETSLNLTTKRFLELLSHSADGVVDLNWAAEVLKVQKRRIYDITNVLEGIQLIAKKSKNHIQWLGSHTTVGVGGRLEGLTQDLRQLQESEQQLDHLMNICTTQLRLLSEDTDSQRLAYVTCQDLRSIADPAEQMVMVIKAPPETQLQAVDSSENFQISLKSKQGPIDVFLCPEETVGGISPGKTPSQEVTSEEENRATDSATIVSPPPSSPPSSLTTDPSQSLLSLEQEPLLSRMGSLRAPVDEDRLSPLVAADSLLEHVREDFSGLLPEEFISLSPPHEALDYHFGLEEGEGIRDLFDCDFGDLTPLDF
Chain of Paired box protein Pax-6 (Homo sapiens) (P26367 whole entry, looked up): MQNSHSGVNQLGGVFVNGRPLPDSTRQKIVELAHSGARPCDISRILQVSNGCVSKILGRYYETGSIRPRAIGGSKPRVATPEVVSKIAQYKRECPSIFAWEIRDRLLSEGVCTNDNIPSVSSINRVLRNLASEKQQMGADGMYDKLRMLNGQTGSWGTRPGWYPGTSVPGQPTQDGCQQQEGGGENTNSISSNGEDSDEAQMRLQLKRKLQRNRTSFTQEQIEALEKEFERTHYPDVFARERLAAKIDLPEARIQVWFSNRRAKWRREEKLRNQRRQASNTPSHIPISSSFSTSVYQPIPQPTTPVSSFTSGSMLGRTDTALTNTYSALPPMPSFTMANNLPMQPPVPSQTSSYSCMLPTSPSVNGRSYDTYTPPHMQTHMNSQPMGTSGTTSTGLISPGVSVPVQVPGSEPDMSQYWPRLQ

On to `CN1C[C@H](C(=O)N[C@]2(C)O[C@@]3(O)[C@@H]4CCCN4C(=O)[C@H](Cc4ccccc4)N3C2=O)C=C2c3cccc4[nH]cc(c34)C[C@H]21`, for which the molecule was classed as inactive in assay [1], in assay [2], in [3], in assay [4], in assay [5] and in assay [6]. For the same molecule, the result in [7], in [8], in [9], in assay [10], in [11] and in [12] was inactive. For the same molecule, the call in assay [13], in [14], in assay [15], in assay [16], in [18] and in assay [19] was inactive. Further, the concentration at half-maximal activity (AC50) – broadly, the concentration giving half of the maximal activity seen – in assay [17] was 0.445 µM (active); in assay [20], 16.4 µM (active).

As to `N#CCCCl`, the call in [1], in [2], in [3], in assay [4], in [5] and in [6] was inactive. Also, the call in assay [7], in assay [8], in assay [9], in assay [10], in [11] and in [12] was inactive. Further, the molecule was called inactive in assay [13], in [14], in [15], in assay [16], in [17] and in assay [18]. Moreover, the result in assay [19] and in assay [20] was inactive.

For `C=CC(=O)OCCO`, the half-maximal activity concentration (AC50) was 116 µM (active) in assay [1]; 123 µM (active) in assay [2]; 123 µM (active) in [3]; 36.9 µM (active) in assay [5]; 116 µM (active) in assay [7]; 70.9 µM (active) in [15]. Besides, the figures for the AC50 in [19] and in [20] were 156 µM (active) and 172 µM (active), respectively. Further, the outcome in assay [4], in assay [6], in assay [8], in [9], in assay [10] and in assay [11] was inactive. Besides, the molecule was classed as inactive in assay [12], in assay [13], in [14], in assay [16], in assay [17] and in [18].

Take `O=C=Nc1ccccc1`: the molecule was called inactive in assay [1], in [2], in assay [3], in [4], in [5] and in assay [6]. Also, the molecule was called inactive in [7], in assay [8], in assay [9], in [10], in assay [11] and in assay [12]. For the same molecule, the call in assay [13], in [14], in assay [15], in assay [16], in assay [18] and in assay [19] was inactive. For the same molecule, the molecule was called inactive in assay [20]. In assay [17], the AC50 was 11.7 µM (active).

Take `BrCBr`: the outcome in [1], in assay [2], in assay [3], in [4], in assay [5] and in [6] was inactive. For the same molecule, the molecule was classed as inactive in assay [7], in assay [8], in assay [9], in assay [10], in assay [11] and in assay [12]. The call in assay [13], in assay [14], in assay [15], in assay [16], in assay [17] and in assay [18] was inactive. Also, the molecule was called inactive in assay [19] and in assay [20].
